For seven compounds, growth results are on record in PubChem BioAssay (NCI).

Among the test systems are HCT-15 colon; HT29 colon; SNB-75 CNS; SNB-19 CNS; U251 CNS; PC-3 prostate; SK-MEL-5 melanoma; UACC-62 melanoma; LOX IMVI melanoma; SK-MEL-28 melanoma; SK-MEL-2 melanoma; EKVX NSCLC; SN12C renal; UO-31 renal; TK-10 renal; ACHN renal; CAKI-1 renal; A498 renal; CCRF-CEM leukemia; MOLT-4 leukemia.
Holding throughout (assay): NCI-60 one-dose screen, 48 h (100 = growth as untreated, 0 = no growth, -100 = all killed)
What all share (conditions): 10 µM unless noted

This is part of a sample that, as a whole, favours compounds with a hit. Of some 83,000 tested, about 20% had one in any assay.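 Step 1: grow cells in 96-well plates. Step 2: add test compound at a single concentration. Step 3: incubate 48 h. Step 4: record percent growth.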 Values without a mark were called inactive. Activity calls are given as the source filed them. How the source made its calls: active means growth percent below 10; inactive means the rest.

On to `CCNc1cc(-c2cccc(OC(F)(F)F)c2)nc2ccc(N3CCCC3)cc12`, for which the growth in the experiment with HCT-15 colon was 4.85% (active); with HT29 colon, 4.79% (active); in the experiment on SNB-75 CNS, 82.3%; in the experiment on SNB-19 CNS, 27%; in the experiment on U251 CNS it was -68.3% (active); with PC-3 prostate, 15.1%. The growth in the experiment on SK-MEL-5 melanoma was -64.3% (active); with UACC-62 melanoma, 50.7%; in the experiment with LOX IMVI melanoma, 11.3%; in the experiment on SK-MEL-28 melanoma it was 30.6%; in the experiment on SK-MEL-2 melanoma, 6.05% (active); with EKVX NSCLC it was 17.1%. The growth is 9.26% (active) in the experiment on SN12C renal; 5.13% (active) in the experiment with UO-31 renal; 35.5% in the experiment with TK-10 renal; -12.7% (active) in the experiment with ACHN renal; 30.6% in the experiment on CAKI-1 renal; 58.9% in the experiment on A498 renal. Moreover, the growth in the experiment with CCRF-CEM leukemia is 13.4%; in the experiment on MOLT-4 leukemia, 2.48% (active).

In the case of `O=C(CCCCC1CCSS1)Nc1ncnc2n[nH]c(-c3ccc(Oc4ccccc4)cc3)c12` (stereo not given), the growth in the experiment with HCT-15 colon is 95.8%; in the experiment on HT29 colon it was 88.3%; with SNB-75 CNS, 135%; in the experiment with SNB-19 CNS, 114%; in the experiment with U251 CNS, 106%; with PC-3 prostate, 90.2%. Also, the growth in the experiment with SK-MEL-5 melanoma was 87.9%; with UACC-62 melanoma it was 70.4%; in the experiment on LOX IMVI melanoma, 5.87% (active); in the experiment with SK-MEL-28 melanoma it was 47%; with SK-MEL-2 melanoma, 43.6%; in the experiment on EKVX NSCLC, 80.5%. The growth was 106% in the experiment with SN12C renal; 73.2% in the experiment with UO-31 renal; 109% in the experiment with TK-10 renal; 88.3% in the experiment with ACHN renal; 97.1% in the experiment on CAKI-1 renal; 123% in the experiment with A498 renal. Further, the growth in the experiment on CCRF-CEM leukemia was 13.7%; in the experiment with MOLT-4 leukemia it was -31.3% (active).

Turning to `Cc1cc(Cl)ccc1Nc1nc(C(F)(F)F)ccc1C(=O)N/N=C/c1ccc([N+](=O)[O-])cc1`, the growth in the experiment on HCT-15 colon was -1.51% (active); in the experiment with HT29 colon, -26.6% (active); in the experiment with SNB-75 CNS, -12.2% (active); in the experiment on SNB-19 CNS it was 22.7%; with U251 CNS it was -13.9% (active); in the experiment on PC-3 prostate, -43.7% (active). In addition, the growth in the experiment on SK-MEL-5 melanoma is 84.7%; in the experiment on UACC-62 melanoma, 12.6%; in the experiment on LOX IMVI melanoma it was 7.3% (active); in the experiment on SK-MEL-28 melanoma it was 5.64% (active); with SK-MEL-2 melanoma it was -33.5% (active); in the experiment with EKVX NSCLC, -8.42% (active). For the same compound, the growth is 4.6% (active) with SN12C renal; -27.1% (active) in the experiment on UO-31 renal; -8.71% (active) in the experiment with TK-10 renal; -22.9% (active) with ACHN renal; 2.14% (active) in the experiment on CAKI-1 renal; 88.9% with A498 renal. For the same compound, the growth is -12.9% (active) with CCRF-CEM leukemia and -5.84% (active) in the experiment on MOLT-4 leukemia.

Take `Cc1ccc(-c2nc3nc(-c4ccc(F)cc4)nc(N4CCNCC4)c3o2)cc1`: the growth with HCT-15 colon was -80% (active); in the experiment with HT29 colon it was -78.1% (active); in the experiment with SNB-75 CNS, -2.57% (active); in the experiment on SNB-19 CNS, 40.5%; with U251 CNS, -30.9% (active); in the experiment on PC-3 prostate, 14.8%. In addition, the growth is 96.9% in the experiment with SK-MEL-5 melanoma; 91.1% in the experiment on UACC-62 melanoma; -92% (active) in the experiment with LOX IMVI melanoma; 114% in the experiment on SK-MEL-28 melanoma; 102% in the experiment on SK-MEL-2 melanoma; 127% in the experiment on EKVX NSCLC. Further, the growth in the experiment with SN12C renal is -48.7% (active); in the experiment with UO-31 renal it was 76.7%; with TK-10 renal it was -35.8% (active); with ACHN renal, -95.5% (active); in the experiment on CAKI-1 renal it was 1.35% (active); in the experiment on A498 renal, 79.5%. For the same compound, the growth in the experiment on CCRF-CEM leukemia was -71% (active); in the experiment on MOLT-4 leukemia, -64.6% (active).

For `CCOC(=O)c1cnc2ccccc2c1Cl`, the growth is 101% in the experiment on HCT-15 colon; 101% with HT29 colon; 78.2% in the experiment with SNB-75 CNS; 99.2% with SNB-19 CNS; 102% in the experiment with U251 CNS; 90.9% in the experiment with PC-3 prostate. Besides, the growth is 88.1% with SK-MEL-5 melanoma; 95.2% in the experiment on UACC-62 melanoma; 86.2% in the experiment with LOX IMVI melanoma; 103% in the experiment on SK-MEL-28 melanoma; 109% in the experiment on SK-MEL-2 melanoma; 103% with EKVX NSCLC. Besides, the growth in the experiment with SN12C renal is 102%; in the experiment with UO-31 renal it was 95.1%; with TK-10 renal, 84.4%; in the experiment on ACHN renal, 99.4%; in the experiment on CAKI-1 renal, 94.8%; in the experiment on A498 renal, 56.6%. The growth was 118% in the experiment with CCRF-CEM leukemia and 99.9% in the experiment with MOLT-4 leukemia.

With `O=C(Nc1ccc(NC(=O)c2cc(=O)[nH]c3ccccc23)cc1)Nc1cccc(C(F)(F)F)c1`, the growth with HCT-15 colon is 95.3%; in the experiment on HT29 colon it was 67.8%; in the experiment on SNB-75 CNS, 58.5%; with SNB-19 CNS, 23.8%; in the experiment on U251 CNS, 19.5%; in the experiment on PC-3 prostate, 69.8%. The growth with SK-MEL-5 melanoma is 69.9%; with UACC-62 melanoma, 68%; with LOX IMVI melanoma, 21%; with SK-MEL-28 melanoma, 63.6%; in the experiment on SK-MEL-2 melanoma, 92.5%; in the experiment with EKVX NSCLC, 66.8%. For the same compound, the growth with SN12C renal is 54.2%; in the experiment with UO-31 renal, 71%; in the experiment on TK-10 renal, 134%; in the experiment with ACHN renal, 95%; with CAKI-1 renal, 71.5%; in the experiment with A498 renal, 100%. Further, the growth is 70.2% in the experiment with CCRF-CEM leukemia and 79.6% with MOLT-4 leukemia.

For the compound `COC(=O)c1c2c(c(C)[n+]([O-])c1C)C(=O)C=C(NCc1ccc(OC)cc1)C2=O`, the growth in the experiment with HCT-15 colon is -43.9% (active); in the experiment on HT29 colon, 3.5% (active); in the experiment on SNB-75 CNS, -97% (active); with SNB-19 CNS, -73.8% (active); in the experiment on U251 CNS, -45.7% (active); in the experiment with PC-3 prostate, -6.9% (active). Moreover, the growth in the experiment with SK-MEL-5 melanoma is -96.6% (active); in the experiment with UACC-62 melanoma, -75.1% (active); in the experiment with LOX IMVI melanoma, -12% (active); with SK-MEL-28 melanoma it was -6.37% (active); in the experiment on SK-MEL-2 melanoma it was -22.2% (active); with EKVX NSCLC, -57.6% (active). In addition, the growth with SN12C renal was -63% (active); in the experiment on UO-31 renal it was -9.55% (active); with TK-10 renal, 28.4%; in the experiment on ACHN renal, -11.5% (active); in the experiment on CAKI-1 renal, 0.875% (active); with A498 renal it was -15.4% (active). Also, the growth is 3.4% (active) with CCRF-CEM leukemia and -35.5% (active) with MOLT-4 leukemia.
